We go through eight molecules from PubChem BioAssay (NCI).

The panel holds about 83,000 compounds, 20% with a hit somewhere; the sample as a whole holds those more often.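 Growth was measured after 48 h exposure to one concentration of compound in 96-well plates. Values under 10 count as active.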 A number with no mark means an inactive call. Active and inactive are the calls of the source.

Experiment in all cases: NCI-60 one-dose screen, 48 h (100 = growth as untreated, 0 = no growth, -100 = all killed)
One assay deals with HCT-15 colon. To be noted: 10 µM unless noted.
Another assay has as its system HT29 colon. The conditions noted are these: 10 µM unless noted.
In a further assay the test system is SNB-75 CNS. The conditions noted are these: 10 µM unless noted.
In another assay the test system is SNB-19 CNS. The conditions noted are these: 10 µM unless noted.
In the next assay the test system is U251 CNS. The conditions noted are these: 10 µM unless noted.
Another assay relates to PC-3 prostate. To be noted: 10 µM unless noted.
The subject of the next assay is SK-MEL-5 melanoma. To be noted: 10 µM unless noted.
In a further assay the test system is UACC-62 melanoma. The conditions noted are these: 10 µM unless noted.
The subject of the next assay is LOX IMVI melanoma. To be noted: 10 µM unless noted.
For a further assay, the system named is SK-MEL-28 melanoma. To be noted: 10 µM unless noted.
The test system of a further assay is SK-MEL-2 melanoma. The conditions noted are these: 10 µM.
The subject of another assay is EKVX NSCLC. The conditions noted are these: 10 µM unless noted.
The subject of a further assay is SN12C renal. To be noted: 10 µM unless noted.
Another assay has as its system UO-31 renal. The conditions noted are these: 10 µM unless noted.
Another assay relates to TK-10 renal. The conditions noted are these: 10 µM unless noted.
A further assay relates to ACHN renal. To be noted: 10 µM unless noted.
Another assay relates to CAKI-1 renal. To be noted: 10 µM unless noted.
The next assay has as its system CCRF-CEM leukemia. The conditions noted are these: 10 µM unless noted.
The subject of the next assay is MOLT-4 leukemia. To be noted: 10 µM unless noted.

As to `Cc1cccc(NC(=O)[C@@H]2c3ccccc3C(=O)N(c3ccc(Cl)cc3)[C@H]2c2ccc(Cl)cc2)n1`, the growth with HCT-15 colon was 26.1%; in the assay on HT29 colon it was 11%; in the assay with SNB-75 CNS, 68.5%; with SNB-19 CNS, 67.5%; in the assay on U251 CNS, 43.1%; with PC-3 prostate, 17.1%. Besides, the growth in the assay with SK-MEL-5 melanoma is 33.1%; in the assay with UACC-62 melanoma, 44.1%; in the assay with LOX IMVI melanoma, 80.3%; with SK-MEL-28 melanoma, 69.2%; in the assay on SK-MEL-2 melanoma it was 56.6%; in the assay with EKVX NSCLC, 37.2%. Moreover, the growth was 66.5% in the assay with SN12C renal; 37.6% with UO-31 renal; 69.6% in the assay on TK-10 renal; 52% in the assay on ACHN renal; 55.6% in the assay on CAKI-1 renal; 73.2% with CCRF-CEM leukemia. For the same molecule, the growth in the assay with MOLT-4 leukemia is 35.9%.

Consider `CCCCCCCC(=O)SCC/C=C/[C@@H]1CC(=O)NCc2cc(ccn2)C2=N[C@@](C)(CS2)C(=O)N[C@@H](C(C)C)C(=O)O1`, for which the growth in the assay on HCT-15 colon is 1.6% (active); with HT29 colon, 1.74% (active); in the assay with SNB-75 CNS, 31.8%; in the assay with SNB-19 CNS, 10.2%; in the assay with U251 CNS, -55.7% (active); with PC-3 prostate it was 16.4%. Also, the growth in the assay on SK-MEL-5 melanoma is -95.3% (active); in the assay with UACC-62 melanoma, -56.8% (active); in the assay with LOX IMVI melanoma it was -95.1% (active); in the assay with SK-MEL-28 melanoma it was -24.7% (active); with SK-MEL-2 melanoma, -2.2% (active); with EKVX NSCLC, 19.9%. Besides, the growth in the assay on SN12C renal was 21.9%; with UO-31 renal, -10.5% (active); with TK-10 renal, -15.6% (active); in the assay with ACHN renal, -17.2% (active); in the assay on CAKI-1 renal, -54.4% (active); in the assay with CCRF-CEM leukemia, 39%. In addition, the growth in the assay with MOLT-4 leukemia was 12.8%.

On to `CC(N)C(Cc1ccccc1)c1ccc(Cl)cc1` (configuration not stated), for which the growth in the assay with HCT-15 colon was 101%; with HT29 colon, 76.8%; in the assay on SNB-75 CNS it was 70.4%; with SNB-19 CNS, 92%; with U251 CNS, 86.4%; in the assay with PC-3 prostate it was 68%. The growth was 93.3% with SK-MEL-5 melanoma; 93.2% in the assay with UACC-62 melanoma; 90.1% in the assay on LOX IMVI melanoma; 96.7% with SK-MEL-28 melanoma; 96.7% with SK-MEL-2 melanoma; 91.6% in the assay with EKVX NSCLC. The growth in the assay on SN12C renal is 90.7%; in the assay with UO-31 renal, 65.4%; in the assay on TK-10 renal it was 89.5%; in the assay on ACHN renal, 97%; in the assay on CAKI-1 renal it was 79.1%; in the assay on CCRF-CEM leukemia it was 91.2%. The growth in the assay on MOLT-4 leukemia is 76.4%.

`Cc1ccccc1Nc1nc2nonc2nc1Nc1cccc(C)c1C`: the growth in the assay on HCT-15 colon is 44.8%; in the assay with HT29 colon it was 46.9%; in the assay with SNB-75 CNS, 75.8%; in the assay on SNB-19 CNS, 52.7%; in the assay with U251 CNS it was 29.9%; in the assay with PC-3 prostate it was 42.2%. Besides, the growth was 5.63% (active) with SK-MEL-5 melanoma; 22.8% in the assay with UACC-62 melanoma; 54% with LOX IMVI melanoma; 79.7% in the assay with SK-MEL-28 melanoma; 24.9% with SK-MEL-2 melanoma; 27.2% in the assay with EKVX NSCLC. Also, the growth with SN12C renal is 44.3%; in the assay on UO-31 renal, 51.4%; in the assay with TK-10 renal, 56.4%; in the assay with ACHN renal, 52.6%; in the assay with CAKI-1 renal, 48.9%; in the assay on CCRF-CEM leukemia, 50.6%. In the assay on MOLT-4 leukemia, the growth is 53.5%.

For the molecule `CCN(CCN(C)C)C(=O)CNCc1cc(C(N)=O)ccn1`, the growth was 102% in the assay on HCT-15 colon; 80% with HT29 colon; 98.6% in the assay on SNB-75 CNS; 104% in the assay on SNB-19 CNS; 87.5% with U251 CNS; 79.5% with PC-3 prostate. The growth in the assay with SK-MEL-5 melanoma was 95.4%; in the assay on UACC-62 melanoma, 105%; with LOX IMVI melanoma, 99.5%; in the assay on SK-MEL-28 melanoma, 110%; with SK-MEL-2 melanoma it was 94.8%; with EKVX NSCLC, 104%. Moreover, the growth with SN12C renal was 98.8%; in the assay with UO-31 renal, 93.2%; with TK-10 renal, 96.4%; in the assay with ACHN renal it was 108%; in the assay on CAKI-1 renal, 105%; with CCRF-CEM leukemia, 93.6%. The growth in the assay with MOLT-4 leukemia is 99.8%.

For the molecule `CC(C)[C@@H](C)/C=C/[C@@H](C)[C@H]1CCC2=C3C=CC4=CC(=O)CC[C@]4(C)[C@H]3CC[C@@]21C`, the growth is 99.7% in the assay on HCT-15 colon; 74.3% with HT29 colon; 96.7% in the assay on SNB-75 CNS; 100% with SNB-19 CNS; 88.7% with U251 CNS; 62.8% with PC-3 prostate. For the same molecule, the growth is 89.5% in the assay on SK-MEL-5 melanoma; 94.9% in the assay with UACC-62 melanoma; 101% with LOX IMVI melanoma; 113% in the assay with SK-MEL-28 melanoma; 101% with SK-MEL-2 melanoma; 99.1% in the assay on EKVX NSCLC. For the same molecule, the growth in the assay on SN12C renal is 101%; with UO-31 renal, 92%; in the assay with TK-10 renal, 87.8%; with ACHN renal, 109%; with CAKI-1 renal, 93.9%; in the assay on CCRF-CEM leukemia it was 82.2%. For the same molecule, the growth in the assay on MOLT-4 leukemia was 85.5%.

For `COC(=O)[C@]12CC[C@@H](C)[C@H](C)[C@@H]1C1=CC[C@@H]3[C@@]4(C)C[C@@H](OC(=O)/C=C/c5ccccc5)[C@H](O)[C@@](C)(CO)[C@@H]4[C@H](O)C[C@@]3(C)[C@]1(C)CC2`, the growth with HCT-15 colon was -20.9% (active); with HT29 colon it was -49.3% (active); in the assay on SNB-75 CNS, 44.1%; in the assay with SNB-19 CNS, 14.3%; in the assay on U251 CNS, -28.5% (active); with PC-3 prostate it was 11.3%. Besides, the growth in the assay with SK-MEL-5 melanoma is 18.3%; in the assay on UACC-62 melanoma, 21.4%; in the assay with LOX IMVI melanoma, -96.4% (active); in the assay with SK-MEL-28 melanoma it was 4.73% (active); in the assay with SK-MEL-2 melanoma, 47.8%; in the assay on EKVX NSCLC it was 33.8%. For the same molecule, the growth is -83.2% (active) with SN12C renal; 19.6% with UO-31 renal; 18.1% in the assay on TK-10 renal; 3.47% (active) in the assay on ACHN renal; 15.6% in the assay on CAKI-1 renal; 18.8% with CCRF-CEM leukemia. Also, the growth with MOLT-4 leukemia was 0.848% (active).

Regarding `CC(N)C(Cc1ccc(Cl)cc1)c1ccc(Cl)cc1` (configuration not stated), the growth was 69.3% with HCT-15 colon; -21.9% (active) in the assay with HT29 colon; 48.6% in the assay with SNB-75 CNS; 82.4% with SNB-19 CNS; 5.91% (active) in the assay with U251 CNS; 37.5% in the assay on PC-3 prostate. Besides, the growth in the assay on SK-MEL-5 melanoma was 90.1%; with UACC-62 melanoma, 92.4%; in the assay on LOX IMVI melanoma, 74.3%; with SK-MEL-28 melanoma, 62.6%; in the assay on SK-MEL-2 melanoma, -58% (active); in the assay on EKVX NSCLC, 83.7%. Moreover, the growth with SN12C renal was 87%; in the assay with UO-31 renal, 55.8%; in the assay with TK-10 renal, 45.5%; in the assay with ACHN renal, 80.5%; in the assay on CAKI-1 renal, 59.6%; in the assay on CCRF-CEM leukemia, 65.6%. For the same molecule, in the assay on MOLT-4 leukemia, the growth is 34.9%.
